Measurements published in PubChem BioAssay (EPA / NIEHS).
Records with an inconclusive call do not appear. The source made the active and inactive calls. Rule for the calls: active = hit-call score of the fitted dose curve at least 0.9, where 1 is the maximum; inconclusive = response in the unintended direction; inactive = score below 0.9.

assay: STM_H9_NormalizedViability: Cytotoxicity Assessment at 120 hours in the Stemina devTOX quickPredict H9 human embryonic stem cell (hESC)-based Assay (AID 2283784)
Experimental: STM_H9_viability utilizes undifferentiated H9 cells to measure cell viability.STM_H9_NormalizedViability is a component calculated in the STM_H9_viability assay. It measures cell viability using background corrected relative fluorescence units (RFU) value from the CellTiterFluor Assay normalized to the value of the 0.1% DMSO neutral control treatment (by 96-well plate)Data from the assay component STM_H9_Viability was analyzed at the assay endpoint STM_H9_Viability_Norm in the positive analysis fitting direction relative to DMSO as the negative control and baseline of activity. Using a type of viability reporter, loss-of-signal activity can be used to understand viability.
H9 hESCs maintained in a pluripotent state were exposed to test compound for 72h with chemical replenishment with media replacement every 24h. Cell-conditioned media from the final 24-h treatment period was collected for analysis of the targeted biomarker, and cell viability of the corresponding cell layer was assessed. The chemical library was tested in blinded fashion. Each test plate included 1uM Methotrexate (MTX; Selleck Chemicals, Houston, Texas) as a positive reference, 5 nM MTX as a negative reference, 0.1% DMSO as the neutral (vehicle) control, and sample-level media blanks.H9 cell-conditioned media from the final 24-h treatment period was collected for analysis of the targeted biomarker and cell viability was measured from the corresponding cell layer. Cell viability was measured using the CellTiter-Fluor assay (Promega, Madison, Wisconsin) based on proteolytic cleavage of a substrate to fluorescent signal proportional to the number of living cells. The cell viability Relative Fluorescence Unit (RFU) was background corrected and normalized to mean RFU of the neutral control (0.1% DMSO). The collected H9-cell-conditioned media samples were processed for targeted biomarker analysis as described (Palmer et al., 2013). Briefly, spent media samples were deproteinized (40% acetonitrile) and processed for UPLC-HRMS. Data acquisition was performed using 4 separate UPLC-HRMS systems, consisting of an Agilent 1290 Infinity LC system (Agilent Technologies) interfaced with an Agilent high-resolution mass spectrometer (models G6520A, G6520B, G6530A, and G6224A). A Waters Acquity UPLC BEH Amide column (2.1mm x 50mm, 1.7lm particle size; Waters, Milford, Massachusetts) maintained at 40C was applied for separation of metabolites using a 6.5min solvent gradient with 0.1% formic acid in water and 0.1% formic acid in acetonitrile (1.0ml/min flow rate). Data were acquired using MassHunter Acquisition software (version B 04.00, Agilent Technologies). The extracted ion chromatogram (EIC) areas for ORN, CYSS, and their respective spike-in C13-standards were determined using the Agilent MassHunter Quantitative Analysis software, version B.05.00 or newer (Agilent Technologies), and data were normalized as described in Palmer et al. (2017).

**Q.** For `COc1cc(OC)nc(NC(=O)NS(=O)(=O)c2ncccc2OCC(F)(F)F)n1`, which outcome is on record?
**A.** Its outcome is “inactive”.

**Q.** For `Cn1c(-c2ccccc2)cc(-c2ccccc2)[n+]1C`, which AC50 is on record?
**A.** The AC50 was 31.1 µM (active).

**Q.** For `COc1ccc(-c2ccccc2)cc1NNC(=O)OC(C)C`, which AC50 is on record?
**A.** Its AC50 is 45.6 µM (active).

**Q.** Which outcome does the source give for `CC(C)(C)C(=O)C(Oc1ccc(Cl)cc1)n1cncn1` (stereo unspecified) here?
**A.** Its outcome is “inactive”.

**Q.** For `CC1(C)CCC(=Cc2ccc(Cl)cc2)C1(O)Cn1cncn1` (stereo unspecified), which outcome is on record?
**A.** Its outcome is “inactive”.

**Q.** With `CCN(CC)C(=O)C(C)Oc1cccc2ccccc12` (stereo unspecified) as the compound, how does the outcome read?
**A.** The outcome was “inactive”.

**Q.** For `N#CN=C1SCCN1Cc1ccc(Cl)nc1`, which outcome is on record?
**A.** Its outcome is “inactive”.

**Q.** With `O=C(Nc1ccccc1-c1ccc(Cl)cc1)c1cccnc1Cl` as the compound, how does the outcome read?
**A.** The outcome was “inactive”.

**Q.** With `CCCCC(C#N)(Cn1cncn1)c1ccc(Cl)cc1` (stereo unspecified) as the compound, how does the AC50 read?
**A.** The AC50 was 56 µM (active).

**Q.** For `CCNP(=S)(OC)O/C(C)=C/C(=O)OC(C)C` (stereo unspecified), which outcome is on record?
**A.** The outcome was “inactive”.

**Q.** Which outcome does the source give for `CCCN(CC)CC1COC2(CCC(C(C)(C)C)CC2)O1` (stereo unspecified) here?
**A.** Its outcome is “inactive”.

**Q.** Which outcome does the source give for `CS(=O)(=O)c1cc(C(F)(F)F)ccc1C(=O)c1cnoc1C1CC1` here?
**A.** Its outcome is “inactive”.

**Q.** For `CC(C)C1(C)N=C(c2ncccc2C(=O)O)NC1=O` (stereo unspecified), which outcome is on record?
**A.** The outcome was “inactive”.

**Q.** With `Cc1cc(C)nc(Nc2ccccc2)n1` as the compound, how does the outcome read?
**A.** Its outcome is “inactive”.

**Q.** Which outcome does the source give for `CCOc1nc(C(Cl)(Cl)Cl)ns1` here?
**A.** Its outcome is “inactive”.

**Q.** With `CCNC(=O)NC(=O)C(C#N)=NOC` as the compound, how does the outcome read?
**A.** Its outcome is “inactive”.

**Q.** For `CCCCC(O)(Cn1cncn1)c1ccc(Cl)cc1Cl` (stereo unspecified), which AC50 is on record?
**A.** The AC50 was 78.3 µM (active).

**Q.** For `CC(C)Nc1nc(Cl)nc(NC(C)C)n1`, which outcome is on record?
**A.** The outcome was “inactive”.

**Q.** With `COCc1cnc(C2=NC(C)(C(C)C)C(=O)N2)c(C(=O)O)c1` (stereo unspecified) as the compound, how does the outcome read?
**A.** The outcome was “inactive”.

**Q.** With `N#Cc1c[nH]cc1-c1cccc2c1OC(F)(F)O2` as the compound, how does the AC50 read?
**A.** Its AC50 is 76.4 µM (active).

**Q.** For `CCOP(=S)(OCC)Oc1nc(Cl)n(C(C)C)n1`, which outcome is on record?
**A.** The outcome was “inactive”.

**Q.** With `CC1(C)CON(Cc2ccccc2Cl)C1=O` as the compound, how does the outcome read?
**A.** Its outcome is “inactive”.

**Q.** For `CS(=O)(=O)c1ccc(C(=O)C2C(=O)CCCC2=O)c([N+](=O)[O-])c1`, which outcome is on record?
**A.** The outcome was “inactive”.

**Q.** For `Clc1cccc(C(Cl)(Cl)Cl)n1`, which outcome is on record?
**A.** Its outcome is “inactive”.

**Q.** Which AC50 does the source give for `CO/N=C(/C1=NOCCO1)c1ccccc1Oc1ncnc(Oc2ccccc2Cl)c1F` here?
**A.** Its AC50 is 35.2 µM (active).

**Q.** With `O=C1C2CC=CCC2C(=O)N1SC(Cl)(Cl)Cl` (stereo unspecified) as the compound, how does the outcome read?
**A.** Its outcome is “inactive”.
